Compounds with a hit are over-represented: about 21% of the library has one in this group of screens.
IL-1B inflam inh: inflammasome signaling inhibition, IL-1 beta readout; THP-1 LPS/ATP IL-1B secretion, AlphaLISA, 16 h; active compounds read low; activity change, % at 57.5 µM; 360,000 tested, 4.7% active; AID 743279; in the data active = activity change below about -50%; inconclusive = mostly about -30% to -49%
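THP-1 cells pretreated 1 hr with compounds (up to 57.5 uM final), then stimulated with LPS (250 ng/mL final) plus ATP (1.25 mM final); secreted IL-1B measured by AlphaLISA after 16 hr, decreased signal indicating inhibition.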
DRD3 agonist: activates the human D3 dopamine receptor | P35462 | D3R DiscoveRx beta-arrestin cells, luminescence, 90 min | AID 652048 | 410,000 tested, 0.58% active | max activation, %; in the data active = max activation above about 30%
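Cells at 1500/well, incubated overnight, then treated with pinned compounds (dopamine as control) for 90 min at 37 degrees C. DiscoveRx reagent added for 30 - 60 minutes at room temperature; luminescence read.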
DT40 TDP1 CPT: growth inhibition of DT40 Tdp1-/-;hTDP1 cells with camptothecin (screen for TDP1 inhibitors). 420,000 tested, 12% active. AID 686979. Potency, µM (top dose mostly 46.2 µM), hits mostly inhibitors. chicken DT40 Tdp1-/-;hTDP1 cells + 20 nM CPT, ATP luminescence, 48 h; note: nearly all actives have a fitted effect of over 55% in size
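Cell growth measured by CellTiter-Glo luminescence after a minimum 48 h, 37 C compound exposure with 20 nM CPT in Tdp1-knockout DT40 cells stably expressing hTDP1, seeded 400/well; qHTS titration format.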
DT40 TDP1 no CPT: qHTS for Inhibitors of human tyrosyl-DNA phosphodiesterase 1 (TDP1): qHTS in cells in absence of CPT. DT40 Tdp1-/- hTDP1 cells, no CPT, ATP luminescence, 48 h. Potency, µM (highest dose often 46.2 µM), most hits filed as inhibitors. 420,000 tested, 15% active; note: nearly all actives have a fitted effect of over 55% in size
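A cellular qHTS used chicken DT40 cells lacking endogenous Tdp1 but carrying stably transfected human TDP1. Compounds were applied without camptothecin, and cell growth kinetics were judged by ATP-dependent luminescence after ≥48 hr.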
DRD3 antagonist: D3 dopamine receptor (human) antagonism; P35462; D3R cells, DiscoveRx beta-arrestin luminescence, antagonist mode; active compounds read low; max response, negative = inhibition, %; 360,000 tested, 2.5% active; AID 652054; in the data active = max response below about -50%; inconclusive = no clear call, values can overlap the other calls
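Cells plated overnight at 1500 cells/well, then exposed to library compounds with dopamine controls for 90 minutes at 37 degrees C. DiscoveRx reagent added for 30–60 minutes at room temperature; luminescence read, quantitative HTS format.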
ClpP mod: qHTS Assay for Activators of ClpP; ATP-dependent Clp protease proteolytic subunit (Bacillus subtilis (strain 168)), P80244; purified B. subtilis ClpP, FRET peptide cleavage, 20 min; Potency, µM (doses to about 57.5 µM); 340,000 tested, 1.9% active; active = well fitted falling curve with a large enough effect; inconclusive = small, poorly fitted or top-dose-only effect; inactive = no such curve, though single readings can be large or run the other way; note: the source files actives as falling curves though it sought activators and does not explain the sign; nearly all actives have a fitted effect of over 65% in size
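Purified B. subtilis ClpP, 10 microg/mL final in Tris/HCl pH8 with KCl, BSA, glycerol and Tween-20, cleaved an Abz/nitrotyrosine-quenched decapeptide. Fluorescence (ex 320, em 430) was read at 0 and 20 min at room temperature. Delta was normalized to 5.8 microM ADEP and DMSO/no-enzyme controls.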
Each line names hits and unclear results; the compound was inactive in the other large screens. Unless noted, calls come from the whole dose curve; as a rule, active = well fitted inhibition curve with a large enough effect; inconclusive = small, poorly fitted or top-dose-only effect; inactive = flat fitted curve, though single readings scatter.

CCn1c(SCC(=O)NCC2CCCO2)nnc1-c1ccc(Cl)cc1 (configuration not stated)	none (no result: ClpP mod)
Nc1nc(N2CCCCC2)nc(N(c2ccccc2)c2ccccc2)n1	DT40 TDP1 CPT inconclusive, DT40 TDP1 no CPT inconclusive
CC(=O)c1cccc(NC(=O)c2sc(-n3nc(C)c(Cc4ccccc4)c3C)nc2C)c1	DT40 TDP1 CPT inconclusive, DT40 TDP1 no CPT inconclusive, ClpP mod inconclusive (no result: IL-1B inflam inh, DRD3 antagonist)
Cc1c(N2C(=O)CSC2c2ccc([N+](=O)[O-])cc2)c(=O)n(-c2ccccc2)n1C (configuration not stated)	DT40 TDP1 CPT inconclusive (no result: ClpP mod)
Cc1cc2cc(CNC(=S)NCc3ccccc3)ccc2n1C	none (no result: ClpP mod)
Cc1ccc(NC(=O)CN(Cc2ccco2)Cc2ccccc2O)cc1C	IL-1B inflam inh -62, DT40 TDP1 CPT inconclusive, DT40 TDP1 no CPT inconclusive (no result: ClpP mod)
CC(=O)N1CCN(S(=O)(=O)c2cccc(C(=O)OCN3C(=O)c4ccccc4C3=O)c2)CC1	none (no result: ClpP mod)
COc1ccc(C(CNC(=O)COc2ccccc2C)N2CCCCC2)cc1 (configuration not stated)	DT40 TDP1 CPT 21µM, DT40 TDP1 no CPT 16µM
O=C(CS(=O)(=O)c1ccc(F)cc1)NCCS(=O)(=O)c1ccccc1	none
Cc1nc(Cl)sc1C(=O)Nc1ccc(Cl)cc1	ClpP mod 28.2µM
CC(=O)c1c(C)[nH]c(C(=O)OCC(=O)N(Cc2ccccc2)C(C)(C)C)c1C	DT40 TDP1 CPT inconclusive, DT40 TDP1 no CPT inconclusive, ClpP mod inconclusive
COCCNC(=S)N/N=C(\C)CCc1ccc2c(c1)OCO2	none (no result: ClpP mod)
C=Cc1cc2c(cc1O)CCC1C2CCC2(C)C(O)CCC12 (configuration not stated)	IL-1B inflam inh inconclusive, DT40 TDP1 CPT inconclusive, DT40 TDP1 no CPT 16µM, DRD3 antagonist inconclusive
CSc1ncnc2c1ncn2CCCN1CCN(c2ncccn2)CC1	DRD3 agonist 38.0, DT40 TDP1 no CPT inconclusive
O=C(CCC1N=C2c3ccccc3N=C(SCc3ccccc3F)N2C1=O)NCc1ccc(F)cc1 (configuration not stated)	DT40 TDP1 CPT inconclusive, DT40 TDP1 no CPT 26µM (no result: IL-1B inflam inh, DRD3 antagonist)
O=C(COC(=O)c1ccc(O)cc1)c1ccc2c(c1)OCCO2	none
O=C(O)c1cccc2cc(-c3ccccc3)oc(=O)c12	none
Cc1ccc(NCC(=O)N/N=C\C(Br)=C\c2ccccc2)cc1	IL-1B inflam inh -98, DT40 TDP1 CPT 3.3µM, DT40 TDP1 no CPT 5.8µM
Cc1ccccc1OCCSc1nc2ccccc2n1CCC(=O)O	none
CC1(C(=O)Nc2nccs2)CCN1C(=O)C1(c2ccccc2)CC1 (configuration not stated)	none
CCCCn1c(=N)n(CC(O)c2ccccc2)c2ccccc21 (configuration not stated)	IL-1B inflam inh -67, DT40 TDP1 CPT 15µM, DT40 TDP1 no CPT 23µM (no result: ClpP mod)
CCCCn1c(=N)n(CC(O)COc2ccccc2)c2ccccc21 (configuration not stated)	IL-1B inflam inh inconclusive, DT40 TDP1 CPT 12µM, DT40 TDP1 no CPT 12µM
CN(C)C(=O)c1cnc(Sc2ncc(C(F)(F)F)cc2Cl)n1C	DT40 TDP1 CPT 8.2µM, DT40 TDP1 no CPT 8.2µM
O=C(NCCCN1CCOCC1)c1ccc2c(c1)N(Cc1cccc(Cl)c1)C(=O)CS2	DT40 TDP1 CPT inconclusive, DT40 TDP1 no CPT 16.4µM (no result: ClpP mod)
Cc1ccc(S(=O)(=O)N2CCCCC2)cc1C(=O)N1CCN(c2ccccn2)CC1	ClpP mod 28µM
C/C(=N\NC(=O)c1cccc([N+](=O)[O-])c1)c1ccco1	none (no result: ClpP mod)
N#Cc1ccc(/C=C2/C=Cc3ccccc32)cc1	DT40 TDP1 CPT inconclusive (no result: IL-1B inflam inh, DRD3 agonist, DRD3 antagonist)
Cc1ccc(C)c(N2CCN(C(=O)c3ccc(N4CCOCC4)c([N+](=O)[O-])c3)CC2)c1	IL-1B inflam inh -51.0, DT40 TDP1 CPT inconclusive, DT40 TDP1 no CPT 16.4µM (no result: ClpP mod)
CCC(=O)N1CCc2cc(Br)cc(S(=O)(=O)N3CCC(C(=O)N(CC)CC)CC3)c21	DT40 TDP1 no CPT inconclusive (no result: IL-1B inflam inh, DRD3 antagonist)
CCN(c1ccccc1)S(=O)(=O)c1ccc(C(=O)N2CCN(c3ccccc3)CC2)cc1	DT40 TDP1 CPT inconclusive, DT40 TDP1 no CPT 21µM
C[C@@H]1CN([C@@H](C)CO)C(=O)CCCn2nncc2CO[C@H]1CN(C)S(=O)(=O)c1cn(C)cn1	none
O=C(c1csnn1)N1CCC2(CCCN(c3cccc(-c4ccccc4)c3)C2)CC1	DT40 TDP1 no CPT inconclusive (no result: IL-1B inflam inh, DRD3 agonist, DRD3 antagonist, ClpP mod)
CCN(C(=O)c1ccc(C(=O)N(CC)c2ccccc2C)cc1)c1ccccc1C	DT40 TDP1 CPT inconclusive, DT40 TDP1 no CPT 16.4µM (no result: IL-1B inflam inh, DRD3 antagonist)
COc1ccc(-c2sc3ccc(N4CCOCC4)cc3c2C#CCCO)cc1	DT40 TDP1 CPT 6.5µM, DT40 TDP1 no CPT 4.6µM
CC(C)CCC(CCN1CCOCC1)c1ccc2c(c1)OCO2 (configuration not stated)	DT40 TDP1 CPT inconclusive, DT40 TDP1 no CPT inconclusive, DRD3 antagonist inconclusive
COc1ccc(N(CC(=O)Nc2cc(OC)cc(OC)c2)S(=O)(=O)c2c(C)noc2C)cc1	DT40 TDP1 CPT 7.3µM, DT40 TDP1 no CPT 5.8µM (no result: IL-1B inflam inh, DRD3 antagonist)
CCOc1ccc(CCNC(=O)CSCc2nc(-c3cccc(C)c3)oc2C)cc1OCC	DT40 TDP1 CPT inconclusive, DT40 TDP1 no CPT 13µM (no result: IL-1B inflam inh, DRD3 antagonist)
COc1cccc(CC(=O)NC2CCCN(Cc3ccc(Cl)cc3)C2)c1 (configuration not stated)	DT40 TDP1 CPT inconclusive, DT40 TDP1 no CPT inconclusive
O=C1CC(c2ccc3c(c2)OCO3)c2cc3c(cc2N1)OCO3 (configuration not stated)	DT40 TDP1 no CPT inconclusive
Cc1ccc(S(=O)(=O)N2CCCC(c3nc(-c4ccc(C)o4)no3)C2)cc1 (configuration not stated)	IL-1B inflam inh -73
CCOc1ccccc1NC(=O)C1CCN(S(=O)(=O)c2ccc3[nH]c(=O)oc3c2)CC1	DT40 TDP1 CPT inconclusive, DT40 TDP1 no CPT inconclusive (no result: IL-1B inflam inh, DRD3 antagonist)
Cc1ccc(O)c(N)c1	DT40 TDP1 CPT inconclusive, DT40 TDP1 no CPT 23µM, DRD3 antagonist -105
Cc1ccc(CNC(=O)Nc2nnc([C@@H]3C[C@H](O)[C@@H](CO)O3)s2)cc1	DRD3 antagonist -63

Bioassay records: PubChem, National Center for Advancing Translational Sciences (NCATS)
